Holding throughout (format): functional
In test [1] the test system is Plasmodium falciparum. As to the kind of experiment: GSK_TCMDC: Inhibition of Plasmodium falciparum 3D7 in whole red blood cells, using parasite LDH activity as an index of growth. Test compounds present at 2uM.
Test [2] deals with Plasmodium falciparum. As to the kind of experiment: GSK_TCMDC: Inhibition of Plasmodium falciparum Dd2 in whole red blood cells, using parasite LDH activity as an index of growth. Test compounds present at 2uM.
A further test deals with HepG2. As to the kind of experiment: GSK_TCMDC: Percent inhibition of human HepG2 cell line. Test compounds present at 10uM.

`Cc1ccc(F)cc1-c1cc(N2CCCN(C(=O)c3ccc(Br)o3)CC2)ncn1`: the Inhibition (in general, the percentage by which the read-out fell short of the control) in the test with Plasmodium falciparum [1] was found to be 94%; in the test on Plasmodium falciparum [2], 91%; with HepG2, 0%.

Turning to `CN1CCC(NCc2cccc(-c3ccc(S(=O)(=O)NCc4ccccc4)c(F)c3)c2)CC1.O=C(O)C(F)(F)F`, the Inhibition was 99% with Plasmodium falciparum [1], 99% in the test with Plasmodium falciparum [2] and 94% in the test on HepG2.

For the compound `O=C(Nc1ccc(OC2CCN(Cc3ccc(F)cc3)CC2)c(Cl)c1)c1ccsc1.O=C(O)C(F)(F)F`, the Inhibition in the test with Plasmodium falciparum [1] worked out at 94%; in the test on Plasmodium falciparum [2] it was 90%; with HepG2, 5%.

Turning to `CC1=NN(c2ccc(C)c(C)c2)C(=O)C1=NNc1cccc(-c2cccc(NC(=O)OC(C)(C)C)c2)c1O`, the Inhibition stood at 94% in the test on Plasmodium falciparum [1], 21% in the test on Plasmodium falciparum [2] and 39% in the test with HepG2.

In the case of `O=C(O)C(F)(F)F.O=S(=O)(NCCN1CCCC1)c1cccc(-c2cccc(CNCc3ccc(F)cc3)c2)c1`, the Inhibition is reported as 99% in the test with Plasmodium falciparum [1], 73% with Plasmodium falciparum [2] and 41% in the test on HepG2.

`COc1ccc(NC(=O)[C@H](CC(C)C)Nc2cc(C)nc(NCCc3ccccc3)n2)cc1.O=C(O)C(F)(F)F`: the Inhibition turned out to be 100% in the test with Plasmodium falciparum [1], 74% in the test with Plasmodium falciparum [2] and 13% in the test with HepG2.

As for `Cc1cccc(CN2CCCN(Cc3ccc(C(=O)Nc4ccc(C(C)(C)C)cc4)cc3)CC2)c1.O=C(O)C(F)(F)F`, the Inhibition in the test on Plasmodium falciparum [1] is on record as 97%; in the test with Plasmodium falciparum [2], 4%; in the test with HepG2 it was 57%.

For the compound `Fc1ccc(Nc2nnc(CNC3CCN(Cc4ccc(Cl)c(Cl)c4)CC3)[nH]2)cc1`, the Inhibition in the test on Plasmodium falciparum [1] was 100%; with Plasmodium falciparum [2] it was 36%; in the test with HepG2, 18%.

With `Nc1nc(N)c2cc(NS(=O)(=O)c3ccc(-c4ccccc4)cc3)ccc2n1`, the values for the Inhibition in the test on Plasmodium falciparum [1], in the test on Plasmodium falciparum [2] and in the test with HepG2 were 100%, 54% and 7%, respectively.

On to `Nc1nccc2ccc(OC3CCCCC3)cc12.O=CO`, for which the Inhibition in the test with Plasmodium falciparum [1] was found to be 98%; with Plasmodium falciparum [2], 41%; in the test on HepG2, 24%.

`CN1CCN(CCCN(Cc2csc(-c3ccc(CNCc4ccccc4)cc3)n2)C(=O)c2cc(F)cc(F)c2)CC1.O=C(O)C(F)(F)F`: the Inhibition in the test on Plasmodium falciparum [1] was found to be 97%; in the test with Plasmodium falciparum [2], 53%; in the test with HepG2 it was 60%.

`O=C(/C=C/c1ccc(Cl)c(Cl)c1)NCCCCCN1CCC(C(=O)Nc2ccc(F)c(Cl)c2)CC1`: the Inhibition is 100% with Plasmodium falciparum [1], 0% with Plasmodium falciparum [2] and 25% in the test with HepG2.

As to `CC(O)C1CCCCN1C(=O)c1ccc(-c2ccc(-c3nc4ccccc4[nH]3)s2)cc1` (stereo not given), the Inhibition is on record as 100% in the test with Plasmodium falciparum [1], 98% in the test on Plasmodium falciparum [2] and 33% in the test with HepG2.

Take `CCC(C)NS(=O)(=O)c1ccc2nc(Nc3ccc(C)cc3)n(C3CCCCC3C)c2c1` (stereo not given): the Inhibition in the test on Plasmodium falciparum [1] came to 95%; in the test on Plasmodium falciparum [2] it was 99%; in the test on HepG2 it was 1%.

Take `CCc1ccc(-c2cnc(N)c3cc(-c4ccnc(N)n4)ccc23)cc1`: the Inhibition in the test with Plasmodium falciparum [1] amounted to 92%; in the test on Plasmodium falciparum [2] it was 70%; with HepG2, 37%.

Consider `Cc1ncc([N+](=O)[O-])n1CCOC(=O)NC(NCC1COc2ccccc2O1)C(Cl)(Cl)Cl` (stereo not given), for which the results for the Inhibition in the test on Plasmodium falciparum [1], with Plasmodium falciparum [2] and with HepG2 were 100%, 78% and 0%, respectively.

Consider `Fc1ccccc1C=NN=c1cc[nH]c2ccccc12`, for which the Inhibition is 94% with Plasmodium falciparum [1], 26% in the test with Plasmodium falciparum [2] and 8% in the test on HepG2.

As for `O=C(NCCN1CCOCC1)c1ccc(CNC(=O)c2ccc(O)c(-c3ccc(Cl)c(Cl)c3)c2)cc1`, the Inhibition in the test on Plasmodium falciparum [1] came to 87%; in the test on Plasmodium falciparum [2], 55%; in the test on HepG2, 3%.

Regarding `CCc1cn2c3c(cc(C(=O)N[C@@H](Cc4cccc(Cl)c4)[C@H](O)CNC4CCCCC4)cc13)N(C)S(=O)(=O)CC2.O=CO`, the figures for the Inhibition in the test on Plasmodium falciparum [1], with Plasmodium falciparum [2] and in the test on HepG2 were 97%, 98% and 12%, respectively.

In the case of `Oc1cc(Nc2ccnc3cc(I)ccc23)c(F)cc1Cl`, the Inhibition was 92% with Plasmodium falciparum [1], 77% in the test on Plasmodium falciparum [2] and 0% in the test with HepG2.

Consider `CN1CCCN(Cc2ccc(-c3cccc(NC(=O)c4cccc(Cl)c4)c3)cc2)CC1.O=C(O)C(F)(F)F`, for which the Inhibition in the test on Plasmodium falciparum [1] came out at 100%; in the test on Plasmodium falciparum [2] it was 32%; in the test with HepG2, 33%.

Consider `CC(C)(C(=O)Nc1ccc(C2CCC(NCC3CC3)CC2)c(Cl)c1)c1cccc(OC(F)F)c1` (stereo not given), for which the Inhibition with Plasmodium falciparum [1] was found to be 99%; with Plasmodium falciparum [2], 23%; with HepG2, 34%.

With `CC(C)CNCc1cccc(-c2ccc(CNc3ccc4ncccc4c3)cc2)c1.O=C(O)C(F)(F)F`, the Inhibition with Plasmodium falciparum [1] is on record as 94%; with Plasmodium falciparum [2], 32%; in the test on HepG2, 13%.

For `COCCCC1C(=O)OC2CCCC21` (stereo not given), the Inhibition amounted to 93% in the test on Plasmodium falciparum [1], 85% in the test on Plasmodium falciparum [2] and 0% in the test with HepG2.

On to `COc1ccccc1CNc1nc(Nc2ccccc2C)nc2ccccc12`, for which the figures for the Inhibition with Plasmodium falciparum [1], in the test with Plasmodium falciparum [2] and in the test on HepG2 were 100%, 67% and 24%, respectively.

As for `COc1ccc(CNC2CCN(C)CC2)cc1-c1ccc(S(=O)(=O)NC2CCC2)c(F)c1.O=C(O)C(F)(F)F`, the figures for the Inhibition in the test with Plasmodium falciparum [1], with Plasmodium falciparum [2] and with HepG2 were 100%, 97% and 96%, respectively.

For `OCCc1ccc(Nc2nccc(-c3nnc4ccccn34)n2)cc1`, the Inhibition in the test with Plasmodium falciparum [1] came to 93%; in the test with Plasmodium falciparum [2] it was 46%; in the test with HepG2 it was 63%.

As for `COc1ccc(C2CCN(CCCCNC(=O)c3ccc(NC(=O)c4ccc(Cl)cc4)cc3)C2)c(OC)c1` (stereo not given), the Inhibition in the test on Plasmodium falciparum [1] is recorded as 84%; with Plasmodium falciparum [2], 0%; in the test with HepG2, 18%.

In the case of `N#CCCN1CCN(Cc2cccc(-c3ccc(-c4nc5ccccc5[nH]4)s3)c2)CC1.O=C(O)C(F)(F)F`, the Inhibition in the test with Plasmodium falciparum [1] is on record as 96%; in the test on Plasmodium falciparum [2] it was 8%; with HepG2 it was 48%.

As for `O=C(c1ccc(-c2ccc(-c3nc4cc(F)ccc4[nH]3)cc2)cc1)N1CCCCC1CN1CCC(O)C1` (stereo not given), the Inhibition with Plasmodium falciparum [1] is 90%; with Plasmodium falciparum [2] it was 100%; in the test with HepG2, 24%.

(Values after ChEMBL document CHEMBL1157539, “Thousands of chemical starting points for antimalarial lead identification” (Nature, 2010).)
